In PubChem BioAssay:
The source made the active and inactive calls.

Columns and labels:
[1] = system: Plasmodium falciparum Sir2 (PF13_0152, Sir2A); test: pfSir2 binders on small-molecule microarrays, primary screen, biochemical, small-molecule microarray, 635 nm fluorescence (AID 1098); conditions: small-molecule microarray binding, fluorescence 635 nm; higher = more signal;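 further: score merges spot fluorescence intensity with its signal-to-noise ratio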
[2] = small-molecule microarray binders of probe aDKK1, primary screen, biochemical, biotinylated probe, 635/667 nm fluorescence (AID 1099); conditions: higher = more signal;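 further: score merges 667nm spot fluorescence with signal to noise across triplicate slides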
[3] = small-molecule microarray binders of probe aCHRDL2, primary screen, biochemical, biotinylated probe, 635/667 nm fluorescence (AID 1100); conditions: higher = more signal
[4] = splicing luciferase reporter signal modulators, primary screen, spliceosome inhibition project, cell-based, HEK293, splice +/- reporter (AID 1101); conditions: luminescence, 24 h, higher = more signal, called active from +8 up or from −8 down;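 further: HEK293 cells carrying a splicing-competent luciferase reporter gene; test concentration not given here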
[5] = target: Fibroblast growth factor 10 (Homo sapiens) (UniProt O15520); test: FGF10 binders on small-molecule microarrays, primary screen, biochemical, small-molecule microarray, 635 nm fluorescence (AID 1102); conditions: FGF10 binding, fluorescence 635 nm, higher = more signal
[6] = system: glycogen synthase kinase-3 (GSK3A per assay name; protocol says GSK3B); test: GSK3 binders on small-molecule microarrays, primary screen, biochemical, small-molecule microarray, 635 nm fluorescence, GSK3A (AID 1103); conditions: small-molecule microarray binding, fluorescence 635 nm; higher = more signal; further: the record names both GSK3A and GSK3B
[7] = target: Epidermal growth factor receptor (Homo sapiens) (UniProt P00533); test: EGFR binders on small-molecule microarrays, primary screen, biochemical, small-molecule microarray, 635 nm fluorescence (AID 1104); conditions: EGFR binding, higher = more signal;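 further: score merges 667 nm emission intensity with spot signal to noise over triplicate slides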
[8] = target: Follistatin-related protein 3 (Homo sapiens) (UniProt O95633); test: FSTL3 binders on small-molecule microarrays, primary screen, biochemical, small-molecule microarray, 635 nm fluorescence (AID 1105); conditions: FSTL3 binding, higher = more signal;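 further: score merges emission near 667 nm and signal to noise per printed spot across three slides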
[9] = target: Dickkopf-related protein 1 (Homo sapiens) (UniProt O94907); test: DKK1 binders on small-molecule microarrays, primary screen, biochemical, small-molecule microarray, 635 nm fluorescence scan (AID 1106); conditions: DKK1 binding, higher = more signal;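 further: score merges emission near 667 nm with signal to noise over three replicate slides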
[10] = system: Inhibin beta A chain (activin A); test: INHBA (activin A) binders on microarrays, primary screen, biochemical, small-molecule microarray, 635 nm fluorescence scan (AID 1107); conditions: small-molecule microarray binding, higher = more signal;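 further: mouse activin A protein probed at 4.33 µg/mL on printed slides; score merges bound-protein fluorescence near 667 nm with spot signal-to-noise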
[11] = system: Human papillomavirus type 1a protein E7 (residues 44-93); test: HPV1a E7 fragment binders on microarrays, primary screen, biochemical, small-molecule microarray, residues 44-93, 635 nm fluorescence (AID 1108); conditions: small-molecule microarray binding, fluorescence 635 nm; higher = more signal;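 further: E7 fragment applied at 1 µg/mL in TBST for 1 h at 4 C; score combines spot fluorescence with its signal to noise ratio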
[12] = modulators of HCV replicon luciferase signal, primary screen, HCV replication inhibitor project, Huh7 cells, luciferase reporter (AID 1109); conditions: 48 h, higher = more signal;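 further: huh7 hepatoma cells harbouring a luciferase neomycin HCV replicon reporter; luciferase luminescence as measure of HCV replicon replication; test concentration not given here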
[13] = target: Left-right determination factor 2 (Homo sapiens) (UniProt O00292); test: LEFTY2 binders on small-molecule microarrays, primary screen, biochemical, small-molecule microarray, 635 nm fluorescence scan (AID 1110); conditions: LEFTY2 binding, higher = more signal
[14] = target: Calmodulin-1 (Homo sapiens) (UniProt P0DP23); test: CALM1 binders on microarrays, EGTA buffer, profiling panel, biochemical, small-molecule microarray, Cy5-labelled CALM1 (AID 1111); conditions: Cy5-CALM1 binding fluorescence, higher = more signal;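 further: labelled calmodulin applied in Tris saline Tween buffer holding calcium plus EGTA and DTT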
[15] = target: Calmodulin-1 (Homo sapiens) (UniProt P0DP23); test: calcium-bound CALM1 binders on microarrays, profiling panel, artefact control for SMM control-protein annotation, biochemical, small-molecule microarray, Cy5-labelled CALM1, plus calcium (AID 1112); conditions: Cy5-CALM1 binding fluorescence, higher = more signal;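 further: score merges spot fluorescence with signal to noise from triplicate slides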
[16] = small-molecule microarray binders of probe aWnt5a, primary screen, biochemical, biotinylated probe, 635/667 nm fluorescence (AID 1113); conditions: higher = more signal;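 further: score merges 667 nm fluorescence intensity with signal-to-noise per printed feature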
[17] = small-molecule microarray binders of probe aShh, primary screen, biochemical, biotinylated probe, 635/667 nm fluorescence (AID 1114); conditions: higher = more signal;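 further: probe is biotin-labelled aShh protein from a stem cell growth factor screen; measures binding of labelled protein to compounds printed on the slide; score merges feature fluorescence at 667 nm with signal-to-noise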
[18] = small-molecule microarray binders of probe aNog, primary screen, biochemical, biotinylated probe, 635/667 nm fluorescence (AID 1115); conditions: higher = more signal;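 further: probe is biotinylated aNog protein used at 0.15 µg/mL for 1 h at 4 C; z-score combines 667 nm fluorescence of each spot with its signal to noise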
[19] = target: Torsin-1A-interacting protein 1 (Homo sapiens) (UniProt Q5JTV8); test: LAP1 binders from COS7 cell lysate, primary screen, small-molecule microarray, 635/667 nm fluorescence (AID 1116); conditions: COS7-hLAP1 lysate binding, 635 nm fluorescence, higher = more signal
[20] = target: Alpha-bungarotoxin (Bungarus multicinctus) (UniProt P60615); test: alpha-bungarotoxin binders on microarray, profiling panel, artefact control for SMM control protein annotation, biochemical, small-molecule microarray, Alexa647 label, 635/667 nm fluorescence (AID 1117); conditions: alpha-BTX-A647 binding fluorescence, higher = more signal
Sequence of Alpha-bungarotoxin (Bungarus multicinctus) (P60615 whole entry, looked up): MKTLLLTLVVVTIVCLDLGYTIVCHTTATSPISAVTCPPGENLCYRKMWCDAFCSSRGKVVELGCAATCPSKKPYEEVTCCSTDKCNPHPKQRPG

Sequence of Left-right determination factor 2 (Homo sapiens) (O00292 whole entry, looked up): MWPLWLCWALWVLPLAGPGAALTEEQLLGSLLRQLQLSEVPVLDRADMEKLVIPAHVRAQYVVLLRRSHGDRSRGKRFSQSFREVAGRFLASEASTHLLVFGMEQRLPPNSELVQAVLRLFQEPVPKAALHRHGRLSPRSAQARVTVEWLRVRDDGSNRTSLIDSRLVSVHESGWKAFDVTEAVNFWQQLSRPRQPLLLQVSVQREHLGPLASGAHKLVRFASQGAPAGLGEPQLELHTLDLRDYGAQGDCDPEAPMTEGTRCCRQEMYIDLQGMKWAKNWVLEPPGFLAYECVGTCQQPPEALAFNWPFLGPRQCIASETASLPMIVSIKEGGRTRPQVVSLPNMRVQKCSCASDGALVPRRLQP
Sequence of Torsin-1A-interacting protein 1 (Homo sapiens) (Q5JTV8 whole entry, looked up): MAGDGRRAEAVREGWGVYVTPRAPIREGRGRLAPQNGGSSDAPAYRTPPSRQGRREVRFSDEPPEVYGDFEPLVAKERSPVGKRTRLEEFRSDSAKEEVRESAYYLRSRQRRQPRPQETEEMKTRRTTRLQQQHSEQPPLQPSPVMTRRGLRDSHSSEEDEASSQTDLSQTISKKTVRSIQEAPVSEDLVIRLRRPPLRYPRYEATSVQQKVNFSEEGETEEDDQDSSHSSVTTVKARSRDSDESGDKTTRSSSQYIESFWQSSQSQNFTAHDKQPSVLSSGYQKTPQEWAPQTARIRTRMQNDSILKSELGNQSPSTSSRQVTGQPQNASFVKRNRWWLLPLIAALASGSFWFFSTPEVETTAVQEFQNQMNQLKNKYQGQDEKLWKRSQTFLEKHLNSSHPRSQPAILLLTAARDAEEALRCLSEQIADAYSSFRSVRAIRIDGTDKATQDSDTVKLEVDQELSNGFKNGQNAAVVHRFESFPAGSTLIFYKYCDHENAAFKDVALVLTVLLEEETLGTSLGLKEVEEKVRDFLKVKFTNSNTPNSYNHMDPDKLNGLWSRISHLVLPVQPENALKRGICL
Sequence of Follistatin-related protein 3 (Homo sapiens) (O95633 whole entry, looked up): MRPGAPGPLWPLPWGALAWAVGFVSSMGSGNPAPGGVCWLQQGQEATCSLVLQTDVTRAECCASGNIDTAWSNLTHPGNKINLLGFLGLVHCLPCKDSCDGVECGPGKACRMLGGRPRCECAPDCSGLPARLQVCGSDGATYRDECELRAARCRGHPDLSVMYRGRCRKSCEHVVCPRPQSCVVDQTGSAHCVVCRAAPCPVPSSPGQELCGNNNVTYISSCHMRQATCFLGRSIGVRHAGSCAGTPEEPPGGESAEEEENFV
Sequence of Fibroblast growth factor 10 (Homo sapiens) (O15520 whole entry, looked up): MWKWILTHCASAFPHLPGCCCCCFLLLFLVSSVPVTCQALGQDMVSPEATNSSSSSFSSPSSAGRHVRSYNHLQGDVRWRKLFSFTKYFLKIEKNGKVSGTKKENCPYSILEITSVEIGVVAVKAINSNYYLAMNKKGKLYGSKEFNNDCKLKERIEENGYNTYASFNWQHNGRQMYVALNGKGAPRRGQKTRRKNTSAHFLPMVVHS
Sequence of Dickkopf-related protein 1 (Homo sapiens) (O94907 whole entry, looked up): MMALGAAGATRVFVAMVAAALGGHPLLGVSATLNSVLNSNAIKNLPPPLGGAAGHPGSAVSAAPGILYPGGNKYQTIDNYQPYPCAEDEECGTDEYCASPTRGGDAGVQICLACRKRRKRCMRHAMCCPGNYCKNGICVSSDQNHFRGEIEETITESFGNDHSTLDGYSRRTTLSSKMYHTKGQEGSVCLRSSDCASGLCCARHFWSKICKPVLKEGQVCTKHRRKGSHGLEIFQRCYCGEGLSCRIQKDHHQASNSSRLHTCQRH
Sequence of Epidermal growth factor receptor (Homo sapiens) (P00533 whole entry, looked up): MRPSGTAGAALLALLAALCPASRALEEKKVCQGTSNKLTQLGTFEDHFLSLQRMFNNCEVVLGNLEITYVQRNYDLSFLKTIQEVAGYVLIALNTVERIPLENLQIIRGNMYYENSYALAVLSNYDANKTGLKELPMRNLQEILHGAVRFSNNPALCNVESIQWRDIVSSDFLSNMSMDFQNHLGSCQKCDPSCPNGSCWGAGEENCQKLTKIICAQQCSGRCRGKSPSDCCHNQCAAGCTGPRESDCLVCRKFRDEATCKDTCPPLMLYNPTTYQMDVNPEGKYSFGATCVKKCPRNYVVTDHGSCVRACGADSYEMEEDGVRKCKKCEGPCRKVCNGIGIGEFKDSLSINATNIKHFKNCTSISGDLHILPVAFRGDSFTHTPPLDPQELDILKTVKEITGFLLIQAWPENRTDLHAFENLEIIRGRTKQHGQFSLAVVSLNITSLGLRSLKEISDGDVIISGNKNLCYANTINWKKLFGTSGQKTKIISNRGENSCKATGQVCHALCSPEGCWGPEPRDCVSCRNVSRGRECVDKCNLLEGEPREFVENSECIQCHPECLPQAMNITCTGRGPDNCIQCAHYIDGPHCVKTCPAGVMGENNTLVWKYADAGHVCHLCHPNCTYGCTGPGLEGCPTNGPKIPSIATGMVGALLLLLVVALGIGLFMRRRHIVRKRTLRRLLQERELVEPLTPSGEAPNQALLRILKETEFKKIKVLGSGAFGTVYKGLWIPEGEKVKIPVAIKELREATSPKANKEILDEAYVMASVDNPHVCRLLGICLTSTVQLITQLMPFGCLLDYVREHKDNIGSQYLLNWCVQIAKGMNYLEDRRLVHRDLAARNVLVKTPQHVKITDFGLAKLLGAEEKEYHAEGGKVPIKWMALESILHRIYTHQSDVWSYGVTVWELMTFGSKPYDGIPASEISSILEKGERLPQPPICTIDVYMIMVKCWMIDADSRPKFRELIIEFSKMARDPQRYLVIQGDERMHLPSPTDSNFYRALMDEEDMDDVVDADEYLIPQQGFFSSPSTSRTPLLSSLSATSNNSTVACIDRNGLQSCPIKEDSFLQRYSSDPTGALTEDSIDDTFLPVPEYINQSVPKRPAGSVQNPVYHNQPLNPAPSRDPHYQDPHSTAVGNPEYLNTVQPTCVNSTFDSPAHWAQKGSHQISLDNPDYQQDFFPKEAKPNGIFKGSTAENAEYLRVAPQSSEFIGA

| Compound | composite z-score [1] | composite z-score [2] | composite z-score [3] | z-score [4] | composite z-score [5] | composite z-score [6] | composite z-score [7] | composite z-score [8] | composite z-score [9] | composite z-score [10] | composite z-score [11] | z-score [12] | composite z-score [13] | composite z-score [14] | composite z-score [15] | composite z-score [16] | composite z-score [17] | composite z-score [18] | composite z-score [19] | composite z-score [20] |
| --- | --- | --- | --- | --- | --- | --- | --- | --- | --- | --- | --- | --- | --- | --- | --- | --- | --- | --- | --- | --- |
| CN1CCC(CCCO)=CC1c1cccs1 (stereo not given) | 0.238 | -0.391 | -0.141 | 0.697 (inactive) | -0.095 | 0.0706 | -0.185 | -0.61 | 0.208 | 0.233 | -1.03 | -0.132 | -0.0692 | -0.949 | -0.431 | -0.176 | -0.0474 | -0.305 | 0.427 | -0.0493 |
| C[N+](C)(C)CCCC[C@@H]1NC(=O)[C@@H]2C[C@H](C(=O)NCCCCCN)[C@H](c3ccc(O)cc3)N2C1=O | 1.55 | 1.16 | 0.808 | -1.1 (inactive) | 1.42 | 1.29 | 0.024 | 0.878 | 0.308 | 0.199 | 1.34 | 0.0633 | 1.24 | 2.08 | 1.12 | 0.0775 | -0.167 | 1.57 | 1.29 | 2.13 |
| CCCC(=O)N(CCc1c[nH]c2ccccc12)[C@@H]1CC(C(=O)NCCO)=C[C@H](Oc2c(I)cc(CO)cc2OC)[C@H]1O | -0.575 | -0.334 | -0.516 | -0.125 (inactive) | -0.0122 | -0.431 | 0.164 | 0.0027 | 0.404 | 0.181 | 0.434 | 0.354 | 0.362 | -0.0781 | -0.36 | -0.129 | -0.221 | -0.234 | 0.0957 | -0.0162 |
| COCCOC(=O)N1C(=O)[C@@]2(c3ccccc31)[C@H](C(N)=O)[C@H]1C(=O)O[C@H](c3ccccc3)[C@H](c3ccccc3)N1[C@@H]2c1ccc(O)cc1 | 0.784 | -0.566 | 0.481 | -0.726 (inactive) | 0.0392 | -0.0985 | -0.458 | 0.292 | -0.0601 | 0.0565 | 1.37 | -0.328 | 0.113 | 0.0186 | -0.346 | -0.199 | -0.0769 | -0.334 | -0.602 | -0.364 |
| C=C(CCCC)/C(=C/C[C@H](OC(=O)c1ccncc1)c1ccc(OCCO)cc1)c1cc(C(=O)OC)ccc1OC | 0.694 | -0.172 | -0.116 | -1.14 (inactive) | 0.752 | -0.139 | 0.053 | 0.14 | 0.204 | 1.29 | 1.09 | -2.01 | 0.318 | 0.226 | 0.176 | 0.0491 | 0.216 | -0.158 | 1.26 | 0.378 |
| O=C1C2C=CC(C(O)C=Cc3ccc([N+](=O)[O-])cc3)N(Nc3ccccc3F)C2C(=O)N1c1ccccc1 (stereo not given) | 0.808 | 0.468 | 0.831 | 0.755 (inactive) | 1.13 | 1.28 | 0.464 | 1.13 | 0.0328 | 1.08 | 1.47 | -0.969 | 0.458 | 1.27 | 0.362 | 0.0037 | 0.166 | 0.581 | 1.18 | 1.12 |
| C=C(C)[C@@H]1CC=C(C(O)C2C=CC3C(=O)NC(=O)C3N2Nc2ccc(Cl)cc2Cl)CC1 (stereo not given in full) | 0.576 | 0.802 | 1.3 | 0.172 (inactive) | 0.276 | 0.289 | 0.433 | 1.06 | 0.414 | 1.66 | 0.762 | -0.537 | 0.216 | 2.19 | 1.21 | 0.0328 | -0.0271 | 1.61 | 0.584 | 2.26 |
| CC(=O)NCCCC[C@@H]1NC(=O)[C@H]2C[C@@H](C(=O)NCCCCCNC(=O)CS)[C@@H](c3ccc(O)cc3)N2C1=O | 0.273 | 0.143 | 0.762 | -0.372 (inactive) | 0.157 | -0.252 | -0.578 | -0.84 | -0.186 | -0.0107 | 0.46 | -0.0987 | -0.574 | 0.362 | 0.438 | -0.0919 | -0.0035 | -0.196 | 0.177 | 0.117 |
| OCC1C=C(/C=C/c2ccccc2)CN1Cc1ccccc1Br (stereo not given) | 1.1 | 0.296 | -0.241 | 0.103 (inactive) | 1.18 | 0.86 | 0.357 | 1.37 | 1.12 | 0.692 | -0.119 | -1.92 | 1.14 | 0.776 | -0.265 | 0.0375 | -0.0553 | -0.266 | 0.289 | 1.12 |
| CC(=O)NCCCC[C@@H]1NC(=O)[C@H]2C[C@@H](C(=O)O)[C@@H](c3ccc(O)cc3)N2C1=O | 1.43 | 0.13 | 0.372 | -0.177 (inactive) | 1.32 | 1.34 | 1.02 | 1.44 | 1.28 | 1.47 | 1.12 | -3.1 | 1.08 | 0.192 | -0.548 | 0.0825 | 0.108 | 0.005 | 0.0682 | 0.626 |
| COC(=O)[C@@]1(Cc2ccccc2)[C@H]2c3cc(C(=O)N4CCCC4)n(Cc4c(CO)[nH]cc(C)c4=O)c3C[C@H]2CN1C(=O)c1ccccc1 | 0.893 | 0.896 | 1.24 | 0.796 (inactive) | 0.303 | 0.132 | 0.113 | 0.0713 | -0.135 | 1.27 | -0.596 | -0.783 | -0.169 | 1.71 | 0.893 | 0.0775 | -0.181 | 1.28 | 2.02 | 0.546 |
